Holding throughout (design): scale not given: direction of the effect not stated beside the values
Assay [1] has as its target Protein translocase subunit SecA (Escherichia coli (strain K12)) (UniProt P10408). In words: Assay to Identify E. coli SecA ATPase Inhibitors. It counts as functional. To be noted: 30 µM.
Assay [2] deals with T1, Ubiquitin-activating enzyme e1, putative (Leishmania donovani (strain BPK282A1)) (UniProt E9BSI1).
T1 sequence (whole entry): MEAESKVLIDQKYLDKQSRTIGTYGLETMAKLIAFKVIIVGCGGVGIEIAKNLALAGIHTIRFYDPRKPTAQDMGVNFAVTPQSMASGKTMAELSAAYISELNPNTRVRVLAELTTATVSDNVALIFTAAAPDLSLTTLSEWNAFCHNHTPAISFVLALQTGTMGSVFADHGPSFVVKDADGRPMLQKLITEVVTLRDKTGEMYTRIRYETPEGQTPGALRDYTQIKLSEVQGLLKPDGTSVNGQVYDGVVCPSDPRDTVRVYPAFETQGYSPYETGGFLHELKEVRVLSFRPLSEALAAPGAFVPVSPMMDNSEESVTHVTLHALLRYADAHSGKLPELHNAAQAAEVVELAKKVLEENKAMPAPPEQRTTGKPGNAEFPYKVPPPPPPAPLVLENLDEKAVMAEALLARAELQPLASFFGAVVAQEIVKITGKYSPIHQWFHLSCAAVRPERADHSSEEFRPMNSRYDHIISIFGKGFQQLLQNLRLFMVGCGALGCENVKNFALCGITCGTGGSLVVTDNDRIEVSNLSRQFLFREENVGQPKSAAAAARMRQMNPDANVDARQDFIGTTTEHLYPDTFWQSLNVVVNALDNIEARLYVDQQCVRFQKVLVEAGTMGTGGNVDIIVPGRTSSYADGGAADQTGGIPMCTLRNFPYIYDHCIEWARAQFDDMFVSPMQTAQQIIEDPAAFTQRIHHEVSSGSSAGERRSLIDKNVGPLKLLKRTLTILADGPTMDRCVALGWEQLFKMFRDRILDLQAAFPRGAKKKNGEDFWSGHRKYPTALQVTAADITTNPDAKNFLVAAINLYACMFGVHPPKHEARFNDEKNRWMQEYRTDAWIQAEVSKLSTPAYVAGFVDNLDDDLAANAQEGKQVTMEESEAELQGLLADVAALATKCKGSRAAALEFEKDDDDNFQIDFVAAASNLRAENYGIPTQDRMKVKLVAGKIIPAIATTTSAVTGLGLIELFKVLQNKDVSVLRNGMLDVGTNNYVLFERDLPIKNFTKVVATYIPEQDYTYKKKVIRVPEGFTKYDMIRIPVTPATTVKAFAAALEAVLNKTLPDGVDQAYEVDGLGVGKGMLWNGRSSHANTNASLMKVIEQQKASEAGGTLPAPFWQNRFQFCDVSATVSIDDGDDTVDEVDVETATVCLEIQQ
In words: Leishmania donovani Ubiquitin Activating Enzyme (LdE1). It is filed as functional. To be noted: 30 µM.

Assay [3] has as its target AMP-activated protein kinase, AMPK (Homo sapiens) (UniProt P54646+O43741+P54619+Q9UGJ0+Q9Y478+Q13131+Q9UGI9). The assay can be described thus: AMP-dependent Kinase enzyme assay. An in vitro enzyme assay that detects ADP turnover that is directly proportional to AMPK activity. This uses naive AMPK that is activated during the assay with MK-8722. It counts as functional. To be noted: 30 µM.

In assay [4] the target is Sialic acid-binding Ig-like lectin 9 (Homo sapiens) (UniProt Q9Y336). The assay can be described thus: Hs-Siglec9 ALPHAscreen SOP 20170721. The note with it: 10 µM. (In general: Alpha assays give light when donor and acceptor beads are brought close together.)
Assay [5] relates to Trypanosoma cruzi. In words: Trypanosoma cruzi phosphomannomutase and mannose-1-phosphate guanylyltransferase assay. It counts as functional. To be noted: 10 µM.
Assay [6] has as its target T2, Arginase-2, mitochondrial (Homo sapiens) (UniProt P78540).
T2 sequence (whole entry): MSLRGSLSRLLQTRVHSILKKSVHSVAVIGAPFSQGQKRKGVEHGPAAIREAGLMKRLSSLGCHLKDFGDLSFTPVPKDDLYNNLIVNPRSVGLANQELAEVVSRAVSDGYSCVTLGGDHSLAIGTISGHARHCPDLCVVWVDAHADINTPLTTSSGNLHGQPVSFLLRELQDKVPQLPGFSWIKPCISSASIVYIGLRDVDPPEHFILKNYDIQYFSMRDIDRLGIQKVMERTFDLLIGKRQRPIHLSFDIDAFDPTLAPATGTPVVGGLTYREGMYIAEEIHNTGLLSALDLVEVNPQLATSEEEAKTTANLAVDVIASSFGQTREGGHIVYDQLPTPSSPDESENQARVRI
In words: in vitro enzyme assay to detect the production of urea directly proportional to the activity of Arginase II. Note: in the data most compounds retested in dose-response had high values. It is filed as functional. To be noted: 33.3 µM.

In assay [7] the target is T3, Proteasome subunit beta (Trypanosoma cruzi) (UniProt O96673).
T3 sequence (whole entry): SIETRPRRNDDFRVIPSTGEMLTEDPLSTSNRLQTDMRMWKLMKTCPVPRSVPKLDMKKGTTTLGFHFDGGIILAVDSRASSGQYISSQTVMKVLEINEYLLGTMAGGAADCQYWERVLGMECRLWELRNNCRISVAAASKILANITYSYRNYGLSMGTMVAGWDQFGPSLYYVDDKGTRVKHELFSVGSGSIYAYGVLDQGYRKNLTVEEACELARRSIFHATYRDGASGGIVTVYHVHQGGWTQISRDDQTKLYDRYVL
The assay can be described thus: Trypanosoma cruzi proteasome chymotrypsin-like activity (TcProtChymo) assay. Note: in the data most compounds retested in dose-response had high values. To be noted: 9.37 µM. It is filed as functional.

For assay [8], the species on record is Homo sapiens. The assay can be described thus: To identify inhibition of the IFN signalling (Jak-Stat) pathway via expression of an eGFP reporter gene under the control of an IFN-stimulated response element (ISRE) containing MxA promoter. To be noted: 30 µM. It counts as functional. Background: In a reporter assay the amount or activity of a reporter protein is the signal.

For assay [9], the target named is T4, Tyrosyl-tRNA synthetase, putative (Trypanosoma cruzi (strain CL Brener)) (UniProt Q4DSP6).
T4 sequence (whole entry): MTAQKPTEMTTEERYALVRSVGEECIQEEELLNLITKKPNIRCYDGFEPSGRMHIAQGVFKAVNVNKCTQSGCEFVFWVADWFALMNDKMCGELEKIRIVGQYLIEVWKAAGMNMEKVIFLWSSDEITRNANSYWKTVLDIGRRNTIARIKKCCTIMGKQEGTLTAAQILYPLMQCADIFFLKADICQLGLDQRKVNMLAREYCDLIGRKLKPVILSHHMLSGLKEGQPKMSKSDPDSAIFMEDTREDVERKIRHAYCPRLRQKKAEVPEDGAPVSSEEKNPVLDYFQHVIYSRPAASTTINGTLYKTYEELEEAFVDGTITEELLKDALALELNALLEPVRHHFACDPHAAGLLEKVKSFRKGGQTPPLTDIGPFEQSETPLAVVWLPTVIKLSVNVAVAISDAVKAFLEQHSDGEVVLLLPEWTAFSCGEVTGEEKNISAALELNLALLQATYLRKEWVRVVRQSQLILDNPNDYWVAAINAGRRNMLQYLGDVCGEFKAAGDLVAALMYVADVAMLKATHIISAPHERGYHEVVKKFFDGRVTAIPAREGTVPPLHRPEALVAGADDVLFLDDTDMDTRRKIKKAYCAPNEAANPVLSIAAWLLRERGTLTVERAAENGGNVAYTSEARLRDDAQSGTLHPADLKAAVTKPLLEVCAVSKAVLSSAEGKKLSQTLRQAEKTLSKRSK
The assay can be described thus: Trypanosoma cruzi tyrosyl tRNA synthetase (TcYRS) _High Tyrosine SOP. Note: in the data most compounds retested in dose-response had high values. It is filed as functional. To be noted: 30 µM.

The target in assay [10] is T4, Tyrosyl-tRNA synthetase, putative (Trypanosoma cruzi (strain CL Brener)). In words: Trypanosoma cruzi tyrosyl tRNA synthetase (TcYRS) SOP. It counts as functional. To be noted: 30 µM.
Assay [11] concerns the target Chromo domain-containing protein 1 (Saccharomyces cerevisiae (strain ATCC 204508 / S288c) (Baker's yeast)) (UniProt P32657). In words: ScCHD-1 Enzyme Inhibition Assay. Note: in the data most compounds retested in dose-response had high values. It is filed as functional. The note with it: 30 µM.

Each structure is given as a SMILES string. For some of these results: Results with a measured potency or affinity are listed apart.

Data on eleven compounds can be found in ChEMBL document CHEMBL3988442, “University of Dundee, Small-Polar-MMV Screening Library” (2021).

Chain of Sialic acid-binding Ig-like lectin 9 (Homo sapiens) (Q9Y336 whole entry): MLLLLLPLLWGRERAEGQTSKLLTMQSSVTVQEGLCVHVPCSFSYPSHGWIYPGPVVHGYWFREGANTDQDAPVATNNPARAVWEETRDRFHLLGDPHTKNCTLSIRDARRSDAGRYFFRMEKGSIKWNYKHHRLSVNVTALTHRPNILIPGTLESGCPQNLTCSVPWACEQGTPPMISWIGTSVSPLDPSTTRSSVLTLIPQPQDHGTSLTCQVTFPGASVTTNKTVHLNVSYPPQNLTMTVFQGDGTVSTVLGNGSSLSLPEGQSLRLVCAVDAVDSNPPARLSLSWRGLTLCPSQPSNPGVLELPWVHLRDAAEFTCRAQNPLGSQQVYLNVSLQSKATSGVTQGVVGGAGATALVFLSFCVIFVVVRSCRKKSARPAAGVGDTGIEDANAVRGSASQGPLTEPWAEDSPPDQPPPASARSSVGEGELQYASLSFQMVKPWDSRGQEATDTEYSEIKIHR
Chain of Protein translocase subunit SecA (Escherichia coli (strain K12)) (P10408 whole entry): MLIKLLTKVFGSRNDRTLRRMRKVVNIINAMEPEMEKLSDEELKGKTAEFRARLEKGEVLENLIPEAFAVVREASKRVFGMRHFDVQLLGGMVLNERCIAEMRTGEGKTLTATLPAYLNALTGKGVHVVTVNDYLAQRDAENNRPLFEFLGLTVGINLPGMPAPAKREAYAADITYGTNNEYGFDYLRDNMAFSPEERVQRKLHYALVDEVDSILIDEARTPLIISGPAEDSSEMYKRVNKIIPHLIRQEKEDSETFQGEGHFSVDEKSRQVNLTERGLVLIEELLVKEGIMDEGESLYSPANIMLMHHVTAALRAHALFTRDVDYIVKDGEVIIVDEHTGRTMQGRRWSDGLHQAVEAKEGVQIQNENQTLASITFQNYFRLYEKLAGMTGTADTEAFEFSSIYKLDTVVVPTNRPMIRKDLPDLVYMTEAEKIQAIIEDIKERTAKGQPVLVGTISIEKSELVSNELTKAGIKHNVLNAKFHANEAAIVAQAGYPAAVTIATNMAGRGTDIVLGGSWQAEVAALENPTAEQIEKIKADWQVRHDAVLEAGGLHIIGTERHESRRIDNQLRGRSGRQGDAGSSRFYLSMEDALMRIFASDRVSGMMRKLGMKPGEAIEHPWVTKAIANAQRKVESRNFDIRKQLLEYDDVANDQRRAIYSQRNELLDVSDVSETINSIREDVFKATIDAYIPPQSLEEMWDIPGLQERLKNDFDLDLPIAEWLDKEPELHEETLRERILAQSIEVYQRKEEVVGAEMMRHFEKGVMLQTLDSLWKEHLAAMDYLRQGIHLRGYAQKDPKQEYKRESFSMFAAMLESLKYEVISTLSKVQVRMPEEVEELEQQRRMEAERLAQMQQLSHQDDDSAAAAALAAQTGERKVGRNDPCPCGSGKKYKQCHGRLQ
Chain of Chromo domain-containing protein 1 (Saccharomyces cerevisiae (strain ATCC 204508 / S288c) (Baker's yeast)) (P32657 whole entry, the tested form may be a part): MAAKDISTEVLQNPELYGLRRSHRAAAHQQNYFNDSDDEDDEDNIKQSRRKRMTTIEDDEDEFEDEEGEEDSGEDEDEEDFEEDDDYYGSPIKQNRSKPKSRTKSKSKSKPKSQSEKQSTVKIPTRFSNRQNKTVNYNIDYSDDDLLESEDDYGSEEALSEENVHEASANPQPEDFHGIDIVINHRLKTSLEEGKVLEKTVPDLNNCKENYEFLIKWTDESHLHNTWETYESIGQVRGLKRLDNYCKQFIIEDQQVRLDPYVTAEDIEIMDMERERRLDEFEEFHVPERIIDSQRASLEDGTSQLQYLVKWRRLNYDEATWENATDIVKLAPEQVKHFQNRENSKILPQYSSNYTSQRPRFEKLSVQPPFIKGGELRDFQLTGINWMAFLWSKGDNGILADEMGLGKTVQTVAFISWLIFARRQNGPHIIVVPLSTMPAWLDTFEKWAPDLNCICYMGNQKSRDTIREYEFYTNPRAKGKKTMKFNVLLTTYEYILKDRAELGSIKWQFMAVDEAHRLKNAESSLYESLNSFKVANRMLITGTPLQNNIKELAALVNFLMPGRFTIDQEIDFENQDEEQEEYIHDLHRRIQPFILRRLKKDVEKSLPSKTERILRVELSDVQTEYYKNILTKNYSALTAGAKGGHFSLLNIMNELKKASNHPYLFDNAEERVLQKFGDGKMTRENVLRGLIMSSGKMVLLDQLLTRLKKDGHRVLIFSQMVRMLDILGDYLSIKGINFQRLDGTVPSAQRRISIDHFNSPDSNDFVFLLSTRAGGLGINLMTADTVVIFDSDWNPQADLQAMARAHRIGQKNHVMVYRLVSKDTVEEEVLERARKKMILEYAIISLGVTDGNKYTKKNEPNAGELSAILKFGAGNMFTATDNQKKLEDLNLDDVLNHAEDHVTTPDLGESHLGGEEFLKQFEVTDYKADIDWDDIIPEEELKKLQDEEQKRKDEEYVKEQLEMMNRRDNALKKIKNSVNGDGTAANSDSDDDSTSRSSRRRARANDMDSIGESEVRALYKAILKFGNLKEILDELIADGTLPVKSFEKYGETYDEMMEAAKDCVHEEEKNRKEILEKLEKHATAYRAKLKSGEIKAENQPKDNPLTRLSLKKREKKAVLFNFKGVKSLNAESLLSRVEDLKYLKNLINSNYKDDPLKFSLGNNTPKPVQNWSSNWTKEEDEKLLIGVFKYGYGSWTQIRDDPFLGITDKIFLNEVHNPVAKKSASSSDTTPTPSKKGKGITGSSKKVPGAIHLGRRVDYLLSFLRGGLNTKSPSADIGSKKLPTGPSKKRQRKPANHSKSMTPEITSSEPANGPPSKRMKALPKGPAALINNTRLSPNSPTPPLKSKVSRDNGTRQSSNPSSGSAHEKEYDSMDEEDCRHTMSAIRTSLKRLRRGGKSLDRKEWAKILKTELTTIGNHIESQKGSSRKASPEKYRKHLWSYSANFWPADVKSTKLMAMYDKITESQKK

Consider `CN(C)C(=O)CO[C@H]1CN(Cc2ccc(F)cc2)[C@@H]2CCCO[C@H]12`, for which the Percent Effect in assay [1] is -4.67%; in assay [2], 10.4%; in [3], 1.52%; in assay [4], 9.7%; in [5] it was 4.23%; in [6], 2.76%. In addition, the Percent Effect was 15.3% in assay [7]; -1.14% in [8]; 5.38% in assay [9]; 11.1% in assay [10]; -1.79% in [11].
In the case of `C[C@@H]1CN(C(=O)c2ccc(C#N)nc2)C[C@@]1(O)C1CC1`, the Percent Effect was -4.79% in [1]; 13.5% in assay [2]; -4.57% in [3]; 30.4% in [4]; 9.65% in assay [5]; -1.91% in assay [6]. Moreover, the Percent Effect in assay [7] was 5%; in assay [8], 1.76%; in assay [9] it was 2.65%; in assay [10], 14.6%; in assay [11], -12.3%.
With `CN(C)c1ccc(CNC(=O)c2ccc(Cl)cc2F)cc1`, the Percent Effect in assay [1] is -6.46%; in [2], 21.1%; in assay [3], -2.58%; in [4] it was 2.05%; in [5], 1.46%; in assay [6], -4.73%. The Percent Effect is 13.7% in assay [7]; 11.1% in assay [8]; 4.25% in assay [9]; 20.8% in assay [10]; -6.29% in [11].
Regarding `CN(C)CC1CN(c2cnc3ccccc3n2)CCO1` (stereo unspecified), the Percent Effect in assay [1] is -0.138%; in assay [2], 22.8%; in assay [3] it was -4.08%; in [4] it was -7.06%; in assay [5], 3.49%; in assay [6] it was 6.84%. Moreover, the Percent Effect was 12.7% in [7]; 19.6% in assay [8]; 7.39% in [9]; 26.6% in assay [10]; -5.98% in [11].
In the case of `Cc1ccc(CNC(=O)Nc2cc(C(F)(F)F)c[nH]c2=O)cn1`, the Percent Effect in assay [1] was -3.22%; in assay [2], 6.94%; in [3] it was 7.59%; in assay [4] it was -6.47%; in [5], 0.0972%; in assay [6], 4.42%. For the same compound, the Percent Effect in assay [7] was 11.6%; in [8] it was -18.5%; in [9], 6.32%; in [10], 12.8%; in assay [11], -5.05%.
In the case of `COc1ccc(CNC(C)c2ccc3[nH]c(=O)[nH]c3c2)cc1` (stereo unspecified), the Percent Effect in assay [1] was 0.617%; in assay [2], -5.41%; in assay [3], -4.65%; in assay [4], 13.3%; in [5], 1.23%; in [6], -6.81%. Also, the Percent Effect in assay [7] was 0.36%; in assay [8], 22.4%; in assay [9], 1.48%; in assay [10] it was 1.24%; in [11], -9.21%.
Regarding `Cc1ccc(C(NC(=O)CC2CCN(C(C)C)CC2)C(=O)O)cc1` (stereo unspecified), the Percent Effect in [1] was -4.94%; in [2], 2.7%; in assay [3], -0.654%; in assay [4], -0.948%; in assay [5], 1.74%; in assay [6] it was 0.476%. Further, the Percent Effect in [7] was 1.55%; in assay [8] it was 0.454%; in [9], 2.65%; in assay [10], 9.76%; in [11], 0.336%.
With `O=C(c1ccc(-n2cccn2)nc1)N1CCCN(c2cccnn2)CC1`, the Percent Effect in assay [1] was -2.01%; in assay [2] it was 0%; in assay [3], 6.8%; in assay [4], -1.08%; in assay [5], -6.76%; in assay [6], 1.47%. Moreover, the Percent Effect in [7] is 13%; in assay [8] it was -7.18%; in assay [9], -0.952%; in [10], 0%; in assay [11], -11.3%.
Turning to `Fc1ccc(-c2nnc(CN3CCOC(Cn4cncn4)C3)o2)cc1` (stereo unspecified), the Percent Effect in assay [1] was -6.46%; in [2], 0%; in [3] it was 1.39%; in [4] it was -4.51%; in assay [5] it was -2.62%; in assay [6] it was 3.56%. Moreover, the Percent Effect in [7] is -2.37%; in [8] it was 19.6%; in [9], 0.971%; in [10] it was -14.6%; in assay [11], -2.35%.
On to `CN(Cc1nc(N)c2ccccc2n1)CC1CCCN1c1cccnn1` (stereo unspecified), for which the Percent Effect is -6.24% in assay [1]; 5.2% in assay [2]; 2.23% in assay [3]; -2.05% in assay [4]; 11.8% in assay [5]; -2.32% in assay [6]. The Percent Effect in [7] was 13.2%; in [8] it was -8.77%; in [9], 6.67%; in [10], 18.8%; in assay [11], -22.9%.
On to `COC(=O)c1cc(C(=O)N2CCOCC2(C)C)n(-c2ccccc2)n1`, for which the Percent Effect in assay [1] was -2.65%; in assay [2], 7.89%; in assay [3], 4.52%; in assay [4] it was 4.64%; in [5], 6.2%; in assay [6] it was -6.13%. In addition, the Percent Effect is 0% in assay [7]; -3.57% in assay [8]; 4.41% in assay [9]; 17.1% in assay [10]; -9.02% in [11].
